Experimental data: publication PMC4336329 (PLoS ONE, 2015)
In all, about 310,000 compounds went through this assay and about 2,200 (0.71%) showed an effect of 50% or more. The effect is printed as a negative number. For the sample, strong results were picked, then their nearest neighbours and some compounds at random.

biological target: human ether-à-go-go-related gene (hERG) potassium channel (human, UniProt Q12809); test: primary screen, population patch clamp on CHO cells stably expressing hERG; higher = less effect of the substance
Sequence (Q12809 whole entry, looked up): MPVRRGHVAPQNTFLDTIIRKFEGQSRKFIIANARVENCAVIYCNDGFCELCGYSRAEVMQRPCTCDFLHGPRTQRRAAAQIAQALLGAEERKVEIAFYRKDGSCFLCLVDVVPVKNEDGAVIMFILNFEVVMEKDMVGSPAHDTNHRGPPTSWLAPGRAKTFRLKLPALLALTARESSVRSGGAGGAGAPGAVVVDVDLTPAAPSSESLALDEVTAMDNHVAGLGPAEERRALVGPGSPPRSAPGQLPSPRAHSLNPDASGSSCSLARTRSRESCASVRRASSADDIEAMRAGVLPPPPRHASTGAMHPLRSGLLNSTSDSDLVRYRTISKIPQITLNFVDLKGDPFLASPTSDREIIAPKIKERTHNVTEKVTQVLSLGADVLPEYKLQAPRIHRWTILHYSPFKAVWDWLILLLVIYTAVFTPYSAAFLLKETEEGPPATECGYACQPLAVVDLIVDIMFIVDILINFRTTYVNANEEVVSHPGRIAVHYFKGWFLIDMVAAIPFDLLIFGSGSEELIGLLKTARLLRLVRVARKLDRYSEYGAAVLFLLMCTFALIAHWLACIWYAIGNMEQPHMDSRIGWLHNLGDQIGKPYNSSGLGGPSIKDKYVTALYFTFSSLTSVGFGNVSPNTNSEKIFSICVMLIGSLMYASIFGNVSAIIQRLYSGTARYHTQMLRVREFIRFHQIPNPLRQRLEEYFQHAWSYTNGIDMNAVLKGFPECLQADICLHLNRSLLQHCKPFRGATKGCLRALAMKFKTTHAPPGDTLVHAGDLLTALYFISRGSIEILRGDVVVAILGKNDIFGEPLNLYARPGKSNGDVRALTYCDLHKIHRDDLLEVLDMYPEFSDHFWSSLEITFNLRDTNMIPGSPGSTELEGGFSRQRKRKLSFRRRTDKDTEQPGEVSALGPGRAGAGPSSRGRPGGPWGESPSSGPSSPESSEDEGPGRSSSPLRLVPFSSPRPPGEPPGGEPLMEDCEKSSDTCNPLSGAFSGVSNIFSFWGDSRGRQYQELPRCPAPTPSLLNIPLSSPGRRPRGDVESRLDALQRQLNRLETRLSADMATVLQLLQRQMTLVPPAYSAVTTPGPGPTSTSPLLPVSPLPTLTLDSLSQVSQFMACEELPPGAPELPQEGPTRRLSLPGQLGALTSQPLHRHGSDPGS

| Compound | hERG current change (%, negative = inhibition) at 1uM [%] |
| --- | --- |
| COC(=O)c1cc(S(=O)(=O)Nc2ccc(C)c(F)c2)c[nH]1 | -3.6 |
| COC(=O)[C@@H](NC(=O)c1ccccc1)[C@@H](C)O | 5.85 |
| CCc1ccc(CN(C)C(=O)C2CCC(=O)N(CC3CCCCC3)C2)cc1 (stereo not drawn) | -12.3 |
| Cc1nc2cc(C(F)(F)F)ccc2n1C1CCN(Cc2nnnn2Cc2cccs2)CC1 | -2.78 |
| O=C(/C=C/c1ccccc1)Nc1cc(S(=O)(=O)N2CCOCC2)ccc1N1CCCC1 | 15.7 |
| CCn1c(SCC(=O)Nc2cccc(C)n2)nnc1-c1ccco1 | 0.773 |
| CCn1ncc(NC(=O)Nc2cccc(C(F)(F)F)c2)c1C(N)=O | 5.39 |
| O=C1N(Cc2cccc(Cl)c2)C[C@@H]2C[C@@H](c3cccc4ncccc34)N3CCC[C@@]123 | -2.07 |
| Cc1cnc(-c2nnc(N(C)C(=O)c3cccnc3)s2)cn1 | 10.2 |
| Cc1cccc(CN2CCC(C(=O)Nc3cccc(-c4cccc(F)c4)c3)CC2)n1 | -66.1 |
| O=S(=O)(NCCc1ccncc1)c1cc(Br)ccc1F | 2.96 |
| CC(C)(C)NC(=O)c1c(F)c(F)c(F)c(F)c1F | 4.34 |
| CCCn1c(N)c(N(CCOC)C(=O)c2ccc(F)cc2)c(=O)[nH]c1=O | 12.9 |
| S=c1[nH]nc(-c2cc(-c3ccco3)[nH]n2)n1-c1ccccc1 | 3.15 |
| CCOC(=O)C1(Cc2cccc(OC)c2)CCN(Cc2cnc(C)s2)CC1 | 11 |
| CN(C)c1cccc(C(=O)Nc2nc3ccccc3[nH]2)c1 | 14.7 |
| COc1ccc(-c2nnnn2C(C)C)cc1 | 11.1 |
| O=c1nc2ccccc2c2n1CC(CN1CCN(c3ccccc3F)CC1)N2 (stereo not drawn) | -20.7 |
| O=C(Nc1ccccc1Cl)c1ccc(S(=O)(=O)NCC2CCCO2)cc1 (stereo not drawn) | -7.62 |
| CCn1c(=O)c(CCC(=O)NCC2CCCO2)c(C)c2c(C)nn(-c3ccc(C)cc3)c21 (stereo not drawn) | 19.9 |
| Br.O=[N+]([O-])c1ccc(CSC2=NCCN2)cc1 | 8.87 |
| Cc1ccc(CSc2nnc3ccc(-c4ccncc4)nn23)cc1 | -3.17 |
| N=c1c(C(=O)NCc2ccco2)cc2c(=O)n3ccccc3nc2n1CCc1ccccc1 | -84.2 |
| Cl.Clc1ccc(CN2C3=NCCN3c3ccccc32)cc1Cl | -72.3 |

| Compound | hERG current change (%, negative = inhibition) at 1uM [%] |
| --- | --- |
| O=C(c1ccc(F)cc1)C1CCN(Cc2cn[nH]c2-c2ccc(F)cc2)CC1 | -78.9 |
| CS(=O)(=O)Nc1ccc(C(=O)NCc2ccco2)cc1 | 16.3 |
| OC(COc1cccc2ccccc12)CN1CCN(c2ccc(Cl)cc2)CC1 (stereo not drawn) | -1.91 |
| CC1CN(S(=O)(=O)c2ccc(C(=O)NCCCn3ccnc3)cc2)CC(C)O1 (stereo not drawn) | 11.7 |
| CC(C)C(C(=O)C=[N+]=[N-])N1C(=O)c2ccccc2C1=O (stereo not drawn) | 11.2 |
| COc1ccccc1CC(=O)Nc1ccc([N+](=O)[O-])cc1OC | 8.75 |
| O=C(CCC(=O)N1CCOc2ccc(Cl)cc21)NCCCN1CCN(c2ccccc2F)CC1 | -22.2 |
| O=C(c1ccc(C(F)(F)F)cc1)C1CCCN(C2CCSCC2)C1 (stereo not drawn) | -64.4 |
| NC(=O)C1CCN(C(=O)N2c3ccccc3Sc3ccccc32)CC1 | 0.149 |
| OC(COCc1cccs1)CN1CCN(c2ccccc2Cl)CC1 (stereo not drawn) | -50.8 |
| C=CCNc1nc(N2CCCC2)nc2ccccc12 | -66 |
| CCN(CC)CCCNC(=O)c1sc2nc(-c3ccc(F)cc3)cn2c1C | -55.5 |
| CSc1ccccc1OCc1cc(C(=O)NCC(C)(C)N2CCOCC2)no1 | -72.2 |
| O=C(Oc1c(-c2ccco2)oc2ccccc2c1=O)c1cccnc1 | 16.2 |
| O=C(N/C(=C\c1ccc([N+](=O)[O-])cc1)C(=O)N1CCCCC1)c1ccco1 | -41.5 |
| O=C(Nc1ccnn1C1CCN(Cc2ccc(CO)o2)CC1)c1ccccc1 | -0.976 |
| CC(C)(C)n1nc2c(c1NC(=O)c1ccc(C(F)(F)F)cc1)CS(=O)(=O)C2 | -9.67 |
| C/C(CC(=O)NCc1ccco1)=N\NC(=O)C(c1ccccc1)c1ccccc1 | 6.69 |
| O=S(=O)(NC1CC1)c1ccc(F)c(F)c1 | 10.1 |
| Cc1ccc(CNC(=O)c2cc3c(=O)n4ccccc4nc3n(Cc3ccco3)c2=N)cc1 | -38.1 |
| COc1ccc(NC(=O)NCCN2CCc3ccccc3C2)cc1 | -1.55 |
| CCc1nn(CC(=O)NCCCN2CCc3ccccc3C2)c(=O)c2cc3sccc3n12 | -53.8 |
| CCCCN(C)C(=O)C1CCN(Cc2ccccn2)CC1.O=C(O)C(=O)O | 6.35 |
| CCn1c(SCC(N)=O)nnc1-c1ccc(OC)c(OC)c1 | 19.4 |

| Compound | hERG current change (%, negative = inhibition) at 1uM [%] |
| --- | --- |
| CCN(CC)S(=O)(=O)c1ccc(C)c(NC(=O)CN2CCN(C)CC2)c1.O=C(O)C(=O)O | 6 |
| C[C@@H](C(=O)Nc1ccc2ccccc2c1)[C@H]1C[C@]1(C)[C@H](NS(=O)(=O)c1ccc(-c2ccccc2)cc1)c1ccccc1 | -8.41 |
| COc1cccc(CC2(CO)CCCN(Cc3ccc(C)s3)C2)c1 (stereo not drawn) | -10.6 |
| COc1ccc(C(=O)C2CCCN(Cc3ccsc3)C2)cc1OC (stereo not drawn) | -38.5 |
| O=C(NC1CCCN(c2ccc(C(F)(F)F)cn2)C1)c1ccncc1 (stereo not drawn) | -51.8 |
| CCOc1ccc(NC(C)=O)cc1[N+](=O)[O-] | 5.43 |
| COc1ncnc2c1oc1nc(CC(C)C)c3c(c12)CC(C)(C)OC3 | -10.6 |
| COCCN(CC1CCCN(C2Cc3ccccc3C2)C1)C(=O)CCC(N)=O (stereo not drawn) | -70.8 |
| NS(=O)(=O)c1ccc(CCNC(=O)Cc2ccc(S(=O)(=O)N3CCCC3)s2)cc1 | 14.9 |
| Cn1c(SCC(=O)Nc2ccc(F)cc2)nnc1-c1cccnc1 | -2.78 |
| Cc1cccn2c(=O)c3cc(C(=O)NC4CCCCC4)n(C)c3nc12 | 13.8 |
| CCOC(=O)CSc1nnc(COc2cccc(C)c2)o1 | 10.6 |
| COc1cccc(C(=O)C2CCCN(Cc3ccccn3)C2)c1 (stereo not drawn) | -0.481 |
| CC1CCCN(CC(O)COC(c2ccccc2)c2ccccc2)C1 (stereo not drawn) | -15 |
| CCOC(=O)c1cnc2c(OC)cccc2c1Nc1ccc2c(c1)OCCO2 | -3.26 |
| COc1ccc(N2CC(C(=O)Nc3ccccc3N3CCCC3)CC2=O)c(OC)c1 (stereo not drawn) | 8.29 |
| O=C(c1ccc(Cl)cc1)C1CCCN(Cc2ccc3nonc3c2)C1 (stereo not drawn) | 0.831 |
| CCOC(=O)CSc1nc2ccccc2c(=O)n1CC1CCCO1 (stereo not drawn) | 9.44 |
| COc1ccc(CCN(C)C2CCCN(S(=O)(=O)c3ccccc3F)C2)cc1OC (stereo not drawn) | -45.9 |
| COc1cccc(-c2cccc(NC(=O)C3CCN(Cc4cccc(C)n4)CC3)c2)c1 | -46.7 |
| CSc1ccc(/C=N/NC(=O)CN2CCN(Cc3ccc(C)cc3)CC2)cc1 | 2.67 |
| COc1ccc(OCC(O)CNC(=O)/C=C/c2cccc([N+](=O)[O-])c2)cc1 (stereo not drawn) | 14.8 |
| CCOc1ccc(/C=N/NC(=O)C2CC2)cc1OC | 19.1 |
| O=C(NCCN1CCOCC1)c1ccc(CS(=O)(=O)c2ccc(Br)cc2)o1 | -0.189 |

| Compound | hERG current change (%, negative = inhibition) at 1uM [%] |
| --- | --- |
| CN(C)C(C)(C)C#CCC(c1ccccc1)c1ccccc1.Cl | 5.49 |
| Cc1ccc(/C=C(\NC(=O)c2ccc(C)cc2)C(=O)NCCCn2ccnc2)cc1 | -87 |
| CC(C)N1CCN(Cc2cccn2-c2nccs2)CC1CCO (stereo not drawn) | 11.5 |
| CC(C)=CCN1CCN(Cc2cccn2-c2ncccn2)CC1CCO (stereo not drawn) | -3.9 |
| CSc1ccc(-c2nc3cnccn3c2Nc2ccc3c(c2)OCO3)cc1 | 9.9 |
| COc1cccc(/C=C/C(=O)OCC(=O)NC2CC2)c1 | 10.5 |
| Cc1nc(SCC(=O)NC2CCCC2)[nH]c(=O)c1C | 6.4 |
| Cc1ccccc1OCC(O)Cn1c(=N)n(Cc2ccccc2)c2ccccc21.Cl (stereo not drawn) | -48.4 |
| CC(=O)Nc1ccc(S(=O)(=O)N2CCN(c3cc(C)nc4ccccc34)CC2)cc1 | -71.6 |
| Cl.c1ccc2c(c1)N1CCN=C1N2CCN1CCCCC1 | 3.76 |
| CC(NC(=O)CCC(=O)N1CCCCCC1)c1ccccc1 (stereo not drawn) | 16.8 |
| CC[n+]1c(/C=C2\C=C(C)CC(C)(C)C2)sc2ccccc21.[I-] | -4.87 |
| Cn1cc(-c2nnnn2-c2ccc(Cl)cc2)c(=O)c2ccccc21 | -66.3 |
| CCCN1C2CCCC1CC(NC(=O)c1cccc(Cl)c1)C2 (stereo not drawn) | -2.98 |
| CCOC(=O)c1cc2c(=O)n3ccccc3nc2n(Cc2ccccc2)c1=N | -68.9 |
| Cc1cc(N2CCN(C)CC2)n2cc(-c3ccc(F)cc3)nc2n1 | -89.8 |
| O=C(NCCCCO)C(F)(F)C(F)(F)C(F)(F)C(=O)NCCCCO | 14.4 |
| O=C(NCc1ccc2c(c1)OCO2)c1cnc2ccccn2c1=O | 5.17 |
| COc1ccc(-n2c(SCC(=O)Nc3nccs3)nnc2-c2ccccc2)cc1 | 13.9 |
| Cc1nc2cc(NCc3nc4ccccc4n3Cc3ccccc3)ccc2n1C | -61.7 |
| COc1ccc(C2=[N+]([O-])C(C)(C)N(O)C2(C)C)cc1 | 10.1 |
